The values that follow come from PubChem BioAssay (NCATS).

Unmarked numbers belong to inactive results. Inconclusive results are not listed. Active and inactive are the calls of the source. Unless noted, the call rests on the fitted dose curve; in most records, active means well fitted curve in the direction sought with a large enough effect; inconclusive means small, poorly fitted or top-dose-only effect, or another doubt; inactive means no such curve, though single readings can be large; an effect the other way counts as inactive or inconclusive.

Assay [1] is described as follows: Cell Viability - Jurkat (AID 426;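 active means dose-dependent loss of cell ATP signal giving a full or clear fitted curve, ranked by lower potency value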;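 further: potency means the concentration at half of the fitted maximal effect; cells exposed to compound for 40 hours at 37 °C before ATP read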). The following applies: qHTS. In a few lines: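 Seed 5000 Jurkat E6-1 cells/well; add compound; incubate 40 hr at 37 °C; add CellTiter-Glo; wait 20 min at room temperature; read luminescence. Fit concentration-response with Hill equation for AC50.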
Assay [2] in a line: Cell Viability - Hek293 (AID 427;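 active means compounds whose dose-response curve shows a full or clear partial loss of cell viability, called from curve shape rather than a numeric limit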;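 further: potency means the concentration at half of the fitted maximal effect; cells exposed to compound for 40 hours at 37 °C before reading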). To be noted: qHTS. In a few lines: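 Luminescent ATP content (CellTiter-Glo, 20 min at room temperature) was measured after a 40 hr, 37 °C compound exposure of HEK293 cells. AC50 values came from Hill-equation fits of qHTS concentration-response data normalized to DMSO and 100 uM tamoxifen.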
A short description of assay [3]: Cell Viability - HepG2 (AID 433; calls by dose curve;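 further: potency means the concentration at half of the fitted maximal effect; potency for ATP loss meaning cytotoxicity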). To be noted: qHTS. In a few lines:
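HepG2 hepatocellular carcinoma cells (1500/well) were treated with compounds for 40 h at 37 °C in complete medium; intracellular ATP was read by CellTiter-Glo luminescence. Data were normalized to DMSO and 100 uM tamoxifen, and AC50 came from Hill fits.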
(In general: Quantitative high-throughput screening tests each substance at several concentrations.)

A short description of assay [4]: Cell Viability - MRC5 (AID 434; calls by dose curve;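 further: potency means the concentration at half of the fitted maximal effect; potency reflects cytotoxicity seen as loss of intracellular ATP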). To be noted: MRC5 lung fibroblast viability, qHTS. In a few lines:
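MRC5 normal human lung fibroblasts (1500/well) were treated with compounds for 40 hr at 37 °C in complete medium, and viable cells were measured as intracellular ATP by CellTiter-Glo luminescence. AC50 came from Hill fits, normalized to DMSO and 100 uM tamoxifen.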

The nature of assay [5]: Cell Viability - SK-N-SH (AID 435; calls by dose curve;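 further: potency means the concentration at half of the fitted maximal effect; compound exposure lasted 40 h at 37 °C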). To be noted: SK-N-SH neuroblastoma cell viability qHTS. The essentials:
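SK-N-SH human neuroblastoma cells (1500/well) were exposed to compounds in complete medium for 40 h at 37 °C, and intracellular ATP was then measured by CellTiter-Glo luminescence. AC50 was taken from Hill fits, normalized to DMSO and 100 uM tamoxifen.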

The nature of assay [6]: Cell Viability - N2a (AID 540).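 Further: plate controls were DMSO alone for no effect and tamoxifen control for full effect; nearly all actives have a fitted effect of over 45% in size.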 The following applies: N2a mouse neuroblastoma cell viability; at 92.2 µM (top of the series). The essentials: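 First, 1500 N2a cells per well incubate 5 hr at 37 °C; next, compounds are added and incubated 40 hr at 37 °C; finally CellTiter-Glo is added and luminescence read after 20 min, with AC50 derived by Hill modeling.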
Assay [7] can be described thus: Cell Viability - NIH 3T3 (AID 541).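 Further: plate controls were DMSO alone for no effect and tamoxifen positive control for full effect; nearly all actives have a fitted effect of over 25% in size.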 The following applies: NIH 3T3 cell viability, qHTS; activity change, negative = cytotoxicity: at 92.2 µM (top of the series). In a few lines:
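AC50 values reflect concentration-dependent loss of intracellular ATP in NIH 3T3 cells after 40 hr treatment in complete culture medium, quantified by luciferase-based luminescence.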

Assay [8] in a line: Cell Viability - HUV-EC-C (AID 542). Further: on the % scale 0 is the no-effect control and ±100 the full control effect; nearly all actives have a fitted effect of over 35% in size. In a few lines:
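Decrease in cellular ATP, quantified by luciferase luminescence, reflects toxicity in normal human vascular endothelial HUV-EC-C cells given compound for 40 hr in complete culture medium. Values are AC50s from concentration-response curves.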

Assay [9] is described as follows: Cell Viability - H-4-II-E (AID 543). Further: on the % scale 0 is the no-effect control and ±100 the full control effect; nearly all actives have a fitted effect of over 35% in size. The essentials:
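Here, cytotoxicity is measured in the rat hepatoma line H-4-II-E as loss of intracellular ATP after 40 hr compound treatment, detected by luciferase luminescence.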

Assay [10] in a line: Cell Viability - SH-SY5Y (AID 544).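 Further: 0% = DMSO alone and -100% = 100 µM tamoxifen; nearly all actives have a fitted effect of over 55% in size.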 To be noted: SH-SY5Y neuroblastoma cell viability; viability change, negative = cytotoxic: at 92.2 µM (top of the series). The essentials:
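Cytotoxicity is scored as a concentration-dependent fall in intracellular ATP in human SH-SY5Y cells treated 40 hr in complete culture medium. Potency is expressed as AC50 from a Hill equation fit.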

A short description of assay [11]: Cell Viability - Renal Proximal Tubule (AID 545). Further: nearly all actives have a fitted effect of over 40% in size. To be noted: renal proximal tubule cells viability; at 91.7 µM (top of the series), primary cells of rat origin unless noted. In a few lines: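 Primary rat renal proximal tubule cells (1000/well) were treated with compounds for 40 hr at 37 °C in complete medium. Intracellular ATP was measured by CellTiter-Glo luminescence, and AC50 values came from Hill-equation fits of concentration-response data.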

Assay [12] can be described thus: Cell Viability - Mesenchymal (AID 546).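 Further: cells exposed to compound for 40 hours before reading.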 The essentials:
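Normal human renal glomerulus-derived kidney mesenchymal cells, 1000 per well in complete medium, were treated with compounds for 40 hr at 37 °C. Viability was read as intracellular ATP by CellTiter-Glo luminescence; AC50 values came from Hill-equation fits of qHTS concentration-response data.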

The nature of assay [13]: Cellular Toxicity (caspase-3) HepG2 (AID 654).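 Further: cells exposed to compound for 16 hours before reading; 0% = DMSO alone and 100% = caspase signal from 100 µM tamoxifen.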 The essentials: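 qHTS, HepG2, 1500 cells/well, complete medium; cpd 16 h 37 °C; Caspase-Glo 3/7, 20 min RT; lum. Norm: DMSO vs 100 uM tamoxifen; AC50 Hill fit.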
Assay [14] can be described thus: Cellular Toxicity (caspase-3) HUV-EC-C (AID 656). The essentials: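 HUV-EC-C endothelial cells, 1000/well, were pre-incubated 5 hr at 37°C, then exposed to compounds for 16 hr at 37°C. Caspase-Glo 3/7 luminescence was read after 20 min at room temperature. AC50 came from Hill fits, normalized to DMSO and 100 uM tamoxifen.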
A short description of assay [15]: Cellular Toxicity (caspase-3) SHSY5Y (AID 657). The essentials:
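SH-SY5Y human neuroblastoma cells (1500/well) were treated with compounds for 16 h at 37 °C, then Caspase-Glo 3/7 luminescence was read after 1 h at room temperature. Data normalized to DMSO and 10 uM staurosporine; AC50 from Hill fits.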

Assay [16] can be described thus: Cellular Toxicity (caspase-3) BJ (AID 658). In a few lines: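 Luminescent aminoluciferin-substrate cleavage reports caspase 3/7 activity in normal human BJ fibroblasts after 16 hr compound exposure at 37 °C. Normalized to DMSO (basal) and 10 uM staurosporine (100%); AC50 from Hill fit of concentration-response.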
Assay [17] can be described thus: Cellular Toxicity (caspase-3) MRC-5 (AID 659). In a few lines:
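Luminescence from caspase-cleaved aminoluciferin substrate (Caspase-Glo 3/7, 1 hr RT) reports caspase 3/7 activity in MRC-5 lung fibroblasts after 16 hr compound exposure. Normalized to DMSO basal and 10 uM staurosporine as 100%; AC50 from Hill fits.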

A short description of assay [18]: Cellular Toxicity (caspase-3) Mesangial (AID 660).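 Further: combined caspase 3 and 7 activity read by Caspase-Glo luminescence; cells exposed to compound for 16 h before the caspase read.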 In a few lines: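 Concentration-response qHTS: compound-induced rise in caspase 3/7 luminescence in human mesangial cells after 16 h, normalized to DMSO and 100 uM tamoxifen controls.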
A short description of assay [19]: Cellular Toxicity (caspase-3) H-4-II-E (AID 663).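 Further: cells exposed to compound for 16 hr before readout.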 The essentials:
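Luminescence from caspase-cleaved aminoluciferin substrate, read 20 min after reagent addition, reports caspase 3/7 activation in rat H-4-II-E cells after 16 hr compound exposure. Normalized to DMSO (basal) and 100 uM tamoxifen (100%); AC50 from Hill fits.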

Assay [20] is described as follows: Cellular Toxicity (caspase-3) Hek293 (AID 664).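 Further: cells exposed to compound for 16 h at 37 °C before readout.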 In a few lines:
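Activation of caspase-3/7 is measured as increased luminescence from cleaved peptide-aminoluciferin substrate in HEK293 cells treated 16 hours at 37 °C. AC50 values come from Hill-equation fits of concentration-response data.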

Assay [21] can be described thus: Cellular Toxicity (caspase-3) NIH 3T3 (AID 666).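 Further: 0% = DMSO basal and 100% = 100 µM tamoxifen stimulation.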 The essentials: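 Concentration-response qHTS in NIH 3T3 mouse fibroblasts scores caspase-3/7 activation as rising luminescence after 16 hr compound exposure. Signals are scaled between DMSO-only and 100 uM tamoxifen.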
The nature of assay [22]: Cellular Toxicity (caspase-3) Renal Proximal Tubule (AID 667).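 Further: cells exposed to compound for 16 hours at 37 °C before detection.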 The following applies: renal proximal tubule cells; at 91.7 µM (top of the series), primary cells freshly taken from rat, solvent-only wells 0%, staurosporine 100% unless noted. In a few lines: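 Primary rat proximal tubule cells, 1000/well, 5 h plating at 37 °C, then compound 16 h at 37 °C. Caspase-Glo 3/7 reagent, 1 h RT, luminescence. Normalized to DMSO (basal) and 10 uM staurosporine (100%); Hill-fit AC50.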

On to `Clc1cc(Cl)c(-c2cc(Cl)c(Cl)cc2Cl)cc1Cl`, for which the Potency in [1] is greater than 92 µM; in assay [2] it was greater than 92 µM; in assay [3], greater than 92 µM; in assay [4], 24.3 µM (active); in assay [5], greater than 92 µM. Further, the values for the activity change, negative = cytotoxicity in assay [6], in [7] and in [11] were -93.1% (active), -24.8% and -5.09% [at 91.7 µM], respectively. Besides, the Potency result in assay [8], in [9] and in [10] was “inactive” each time. Further, the result in assay [12], in assay [13], in [14], in assay [15], in [16] and in [17] was inactive. The outcome in assay [18], in assay [19], in [20] and in assay [21] was inactive. Further, the caspase-3 activation in assay [22] was -3.51% [at 91.7 µM].
